# Measurements taken from the supplement of paper PMC8728848.
# Many of the other results were omitted from the sample, so the strongest signals are more common in it than they were.
# How the values were obtained:
# Test in all cases: glycan array binding signal (z-score within array); higher = stronger binding
# Details in all cases: glycan notation: IUPAC condensed, linker removed
# [1] = biological target: Fuc(a1-2)Gal(b1-3)GalNAc(a1-3)[Fuc(a1-2)]Gal(b1-4)Glc
# Method in brief: (§1)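 The binding signal is a Z-score computed within each array. Data were drawn from 3228 arrays in the Consortium for Functional Glycomics database, restricted to those with a known protein sequence. Scores were averaged over arrays of the same protein sequence at different concentrations or buffers, and over linkers, and negative values can be taken as non-binding.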
# [2] = biological target: Fuc(a1-2)Gal(b1-4)[Fuc(a1-3)]GlcNAc
# Method in brief: as §1
# [3] = biological target: Fuc(a1-2)[Gal(a1-3)]Gal(b1-3)GalNAc
# Method in brief: as §1
# [4] = biological target: Fuc(a1-2)[Gal(a1-3)]Gal(b1-3)GlcNAc(b1-2)Man(a1-3)[Fuc(a1-2)[Gal(a1-3)]Gal(b1-3)GlcNAc(b1-2)Man(a1-6)]Man(b1-4)GlcNAc(b1-4)GlcNAc
# Method in brief: as §1
# [5] = biological target: Fuc(a1-2)[Gal(a1-3)]Gal(b1-3)GlcNAc(b1-2)Man(a1-3)[Fuc(a1-2)[Gal(a1-3)]Gal(b1-3)GlcNAc(b1-2)Man(a1-6)]Man(b1-4)GlcNAc(b1-4)[Fuc(a1-6)]GlcNAc
# Method in brief: as §1
# [6] = biological target: Fuc(a1-2)[Gal(a1-3)]Gal(b1-4)GlcNAc(b1-2)Man(a1-3)[Fuc(a1-2)[Gal(a1-3)]Gal(b1-4)GlcNAc(b1-2)Man(a1-6)]Man(b1-4)GlcNAc(b1-4)GlcNAc
# Method in brief: as §1
# [7] = biological target: Fuc(a1-2)[GalNAc(b1-3)]Gal
# Method in brief: as §1
# [8] = biological target: Fuc(a1-3)[Gal(b1-4)]GlcNAc(b1-3)GalNAc
# Method in brief: as §1
# [9] = biological target: Fuc(a1-3)[Gal(b1-4)]GlcNAc(b1-6)[Gal(b1-3)GlcNAc(b1-3)]Gal(b1-4)Glc
# Method in brief: as §1
# Gal(a1-2)Gal = biological target: Gal(a1-2)Gal
# Method in brief: as §1
# [10] = biological target: Gal(a1-3)Fuc(a1-2)Gal(b1-4)GlcNAc(b1-3)[Gal(a1-3)Fuc(a1-2)Gal(b1-4)GlcNAc(b1-6)]GalNAc
# Method in brief: as §1
# [11] = biological target: Gal(a1-3)Gal(b1-3)GlcNAc(b1-2)Man
# Method in brief: as §1
# Gal(a1-3)Gal(b1-4)GlcNAc = biological target: Gal(a1-3)Gal(b1-4)GlcNAc
# Method in brief: as §1
# [12] = biological target: Gal(a1-3)Gal(b1-4)GlcNAc(b1-2)Man(a1-3)[Gal(a1-3)Gal(b1-4)GlcNAc(b1-2)Man(a1-6)]Man(b1-4)GlcNAc(b1-4)GlcNAc
# Method in brief: as §1
# [13] = biological target: Gal(a1-3)Gal(b1-4)[Fuc(a1-3)]GlcNAc
# Method in brief: as §1
# [14] = biological target: Gal(a1-3)[Gal(a1-4)]Gal(b1-4)GlcNAc
# Method in brief: as §1
# [15] = biological target: Gal(a1-4)Gal(b1-3)GlcNAc(b1-2)Man(a1-3)[Gal(a1-4)Gal(b1-3)GlcNAc(b1-2)Man(a1-6)]Man(b1-4)GlcNAc(b1-4)GlcNAc
# Method in brief: as §1
# [16] = biological target: Gal(a1-4)Gal(b1-4)GlcNAc(b1-2)Man(a1-3)[Gal(a1-4)Gal(b1-4)GlcNAc(b1-2)Man(a1-6)]Man(b1-4)GlcNAc(b1-4)GlcNAc
# Method in brief: as §1
# Gal(a1-4)GlcNAc = biological target: Gal(a1-4)GlcNAc
# Method in brief: as §1
# [17] = biological target: Gal(b1-3)GalNAc(a1-3)[Fuc(a1-2)]Gal(b1-4)GlcNAc
# Method in brief: as §1
# [18] = biological target: Gal(b1-3)GlcNAc(a1-6)Gal(b1-4)GlcNAc
# Method in brief: as §1
# Gal(b1-3)GlcNAc(b1-2)Man = biological target: Gal(b1-3)GlcNAc(b1-2)Man
# Method in brief: as §1
# [19] = biological target: Gal(b1-3)GlcNAc(b1-2)[Gal(b1-3)GlcNAc(b1-6)]Man(a1-6)[Gal(b1-3)GlcNAc(b1-2)Man(a1-3)]Man(b1-4)GlcNAc(b1-4)GlcNAc
# Method in brief: as §1
# [20] = biological target: Gal(b1-3)GlcNAc(b1-3)Gal(b1-4)GlcNAc
# Method in brief: as §1
# [21] = biological target: Gal(b1-3)GlcNAc(b1-3)Gal(b1-4)GlcNAc(b1-6)[Gal(b1-3)GlcNAc(b1-3)]Gal(b1-4)Glc
# Method in brief: as §1
# [22] = biological target: Gal(b1-3)GlcNAc(b1-3)Gal(b1-4)[Fuc(a1-3)]GlcNAc
# Method in brief: as §1
binder,measurement,setting,value
GSL-I-B4 (Griffonia simplicifolia) (protein) NFWSDVEDSIIFQGDANTTAGTLQLCKTNQYGTPLQWSAGRALYSDPVQLWDNKTESVASFYTEFTFFLKITGNGPADGLAFFLAPPDSDVKDAGEYLGLFNKSTATQPSKNQVVAVEFDTWTNPNFPEPSYRHIGINVNSIVSVATKRWEDSDIFSGKIATARISYDGSAEILTVVLSYPDGSDYILSHSVDMRQNLPESVRVGISASTGNNQFLTVYILSWRFSSNLQSTSVKAAMEPEITRTVV,glycan array binding signal (z-score),[1],-0.132
same,glycan array binding signal (z-score),[2],-0.131
same,glycan array binding signal (z-score),[3],0.853
same,glycan array binding signal (z-score),[4],1.74
same,glycan array binding signal (z-score),[5],0.077
same,glycan array binding signal (z-score),[6],3.69
same,glycan array binding signal (z-score),[7],-0.12
same,glycan array binding signal (z-score),[8],-0.197
same,glycan array binding signal (z-score),[9],-0.155
same,glycan array binding signal (z-score),Gal(a1-2)Gal,5.94
same,glycan array binding signal (z-score),[10],1.98
same,glycan array binding signal (z-score),[11],1.88
same,glycan array binding signal (z-score),Gal(a1-3)Gal(b1-4)GlcNAc,2
same,glycan array binding signal (z-score),[12],7.78
same,glycan array binding signal (z-score),[13],6.03
same,glycan array binding signal (z-score),[14],1.71
same,glycan array binding signal (z-score),[15],5.37
same,glycan array binding signal (z-score),[16],1.52
same,glycan array binding signal (z-score),Gal(a1-4)GlcNAc,13.8
same,glycan array binding signal (z-score),[17],-0.212
same,glycan array binding signal (z-score),[18],-0.155
same,glycan array binding signal (z-score),Gal(b1-3)GlcNAc(b1-2)Man,-0.171
same,glycan array binding signal (z-score),[19],-0.138
same,glycan array binding signal (z-score),[20],-0.228
same,glycan array binding signal (z-score),[21],-0.187
same,glycan array binding signal (z-score),[22],-0.177
